# Test results published in PubChem BioAssay AID488969 (Vanderbilt High Throughput Screening Facility, 2010).
# In all, about 110,000 compounds were measured (“z-score”: median about -0.1, highest 2% from about 2 on). Shown is part of a subset that was picked to be rich in the highest values. Calls of active or inactive are those of the source.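 Rule for the calls: active = z-score in the third read window above 3 or below -3; inactive = the rest.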
# Molecular target: Metabotropic glutamate receptor 8 (Rattus norvegicus) (UniProt P70579)
# Assay: mGluR8 Gi/Go-coupled signaling modulation – cell-based, rat, thallium flux, HTS, primary screen (AID 488969)
# Settings: HEK293 rat mGluR8, GIRK (G protein-gated inwardly rectifying potassium channel) thallium flux, FluoZin2; at 10 µM; stronger effect = higher value; submaximal glutamate (EC20) added with thallium
# Metabotropic glutamate receptor 8 (Rattus norvegicus), sequence (P70579 whole entry, looked up): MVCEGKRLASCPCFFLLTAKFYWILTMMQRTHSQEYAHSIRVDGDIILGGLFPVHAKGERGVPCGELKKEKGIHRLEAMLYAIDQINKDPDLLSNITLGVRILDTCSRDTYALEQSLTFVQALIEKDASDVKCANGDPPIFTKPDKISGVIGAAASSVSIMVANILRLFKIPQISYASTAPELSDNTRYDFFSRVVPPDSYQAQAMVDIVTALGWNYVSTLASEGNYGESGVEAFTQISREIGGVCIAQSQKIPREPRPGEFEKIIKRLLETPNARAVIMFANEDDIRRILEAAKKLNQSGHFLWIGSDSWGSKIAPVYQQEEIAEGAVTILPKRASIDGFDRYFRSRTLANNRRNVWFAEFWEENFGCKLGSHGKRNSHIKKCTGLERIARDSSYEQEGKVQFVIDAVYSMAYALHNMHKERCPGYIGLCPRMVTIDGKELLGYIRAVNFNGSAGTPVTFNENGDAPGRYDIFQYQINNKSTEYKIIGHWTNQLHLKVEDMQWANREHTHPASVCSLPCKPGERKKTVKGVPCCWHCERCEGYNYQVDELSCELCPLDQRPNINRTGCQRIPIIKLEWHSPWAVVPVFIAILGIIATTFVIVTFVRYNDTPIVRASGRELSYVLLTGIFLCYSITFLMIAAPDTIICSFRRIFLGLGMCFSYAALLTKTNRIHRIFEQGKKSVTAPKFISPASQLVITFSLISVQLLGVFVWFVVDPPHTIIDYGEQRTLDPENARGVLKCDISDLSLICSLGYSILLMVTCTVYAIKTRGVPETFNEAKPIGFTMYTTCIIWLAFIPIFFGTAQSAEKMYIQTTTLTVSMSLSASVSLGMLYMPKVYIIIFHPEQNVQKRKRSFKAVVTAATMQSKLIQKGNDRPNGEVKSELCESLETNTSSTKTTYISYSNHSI
row,SMILES,z-score
1,O=C(CN1CCC(n2nnc3cc(F)ccc32)CC1)N1CCc2ccccc2C1,-0.899
2,COc1cc(NC(=O)c2ccco2)ccc1NC(=O)C(C)C,0.332
3,O=C(O)c1ccc(CNCc2ccc(Cl)cc2Cl)cc1,-0.14
4,O=C(Cc1ccc(Cl)cc1)NC(=S)Nc1ccccc1N1CCOCC1,0.883
5,Cc1ccc(NC(=O)CSC(N)=O)cc1Cl,5.44 (active)
6,COc1ccc2c(c1)-c1c(sn(-c3ccccc3)c1=S)C(C)(C)N2,-0.192
7,CCOc1ccc(CCNC(=O)C2CCN(C(=O)N(C)C)CC2)cc1OCC,0.862
8,Cc1ccc(-c2nc3ccccn3c2NC(=O)c2ccco2)cc1,0.65
9,Cc1cccc(C(=O)N2CCN(Cc3ccc4c(c3)OCO4)CC2)c1,-0.0762
10,CNC(=S)N/N=C/c1ccc(C(C)C)cc1,3.01 (active)
11,O=c1ccc(/C=C/c2ccccc2)nn1Cc1ccc(Cl)cc1Cl,0.353
12,CN1CCN(S(=O)(=O)c2ccc(NC(=S)NC(=O)c3ccccc3)cc2)CC1,0.103
13,COc1ccccc1NC(=O)c1ccc(N)cc1,0.511
14,Cc1onc(-c2ccccc2Cl)c1C(=O)N1CCc2ccccc2C1,-0.95
15,O=C(O)c1ccc(-c2nc(-c3ccccc3)c(-c3ccccc3)[nH]2)cc1,-1.56
16,COC(=O)CSC1=C(C#N)C(=O)NC(c2ccccc2)S1 (stereo not given),-0.603
17,O=C(Oc1c(Cl)cc(Cl)c2cccnc12)N1CCOCC1,-0.0144
18,O=C(CN1CCN(Cc2ccccc2)CC1)N=Nc1c(O)[nH]c2ccccc12,-0.328
19,CC(C)(C)c1ccc(OCc2ccc(C(=O)N/N=C/c3ccc([N+](=O)[O-])cc3)o2)cc1,-0.4
20,N=c1c2c(ncn1Cc1ccco1)Oc1c(ccc3ccccc13)C2c1ccccc1 (stereo not given),0.538
21,S=c1nc[nH]c2c1sc1nc(-c3ccccc3)c3c(c12)CCCC3,7.83 (active)
22,CCOC(=O)c1sc(NN=C(C(=O)OC)C(=O)OC)c(C(=O)OCC)c1C,2.57
23,Oc1ccc(/C=N/N=C(c2ccccc2)c2ccccc2)c(O)c1O,-0.213
24,CCOC(=O)N1CCN(C(=O)C2CC(c3cc(OC)ccc3OC)=NO2)CC1 (stereo not given),-0.594
25,Cc1sc2ncn(CC(=O)NCCc3ccccc3)c(=O)c2c1C,0.251
26,CCC1CCCCN1C(=S)NC(=O)c1ccc([N+](=O)[O-])cc1 (stereo not given),9.16 (active)
27,CN(C)CCNC(=O)Nc1ccc(Cl)c(Cl)c1,0.092

row,SMILES,z-score
1,S=C(Nc1ccccc1Cl)Nc1ccc(Cl)cc1Cl,5.05 (active)
2,C=CCn1c(Cc2cccs2)nnc1SCC(=O)c1ccc2ccccc2c1,-0.708
3,CCOC(=O)c1c(NC(=O)c2ccco2)sc2c1CCCCC2,-0.506
4,COc1cc(OC)cc(C(=O)Nc2nc(-c3ccccc3)c(-c3ccccc3)o2)c1,3.64 (active)
5,O=C(Nc1cc(C(F)(F)F)ccc1N1CCCC1)c1cccnc1,0.0707
6,Clc1cccc(-c2cc3nc4c(c(N5CCNCC5)n3n2)CCCC4)c1,2.71
7,Cn1c(C23CC4CC(CC(C4)C2)C3)n[nH]c1=S,0.216
8,CCc1cc(C(=O)NNC(=S)Nc2ccccc2C)cs1,1.47
9,CC(=O)C1=C(c2ccccc2)OC(N)=C(C#N)C1c1ccc(O)cc1 (stereo not given),-0.487
10,O=C(Nc1ccc2ccccc2c1)C(c1ccccc1)C1CCCC1 (stereo not given),0.0599
11,Cc1cc(C)c(S(=O)(=O)c2ccccc2C)c(Cl)n1,-0.119
12,CCOC(=O)c1csc(NC(=O)Nc2cccc(Cl)c2)n1,-0.0455
13,S=c1[nH]nc(-c2ccco2)n1/N=C/c1ccc(Br)s1,4.39 (active)
14,O=C(CSc1nc2ccccc2n1CCc1ccccc1)N1CCOCC1,2.47
15,O=C(C1CCN(S(=O)(=O)c2cccnc2)CC1)N1CCCCC1,0.487
16,CC(C)c1onc(C(=O)N2CCCCC2C)c1[N+](=O)[O-] (stereo not given),-0.0403
17,CC(C)(C)OC(=O)NCCc1nnc(SCC(N)=O)o1,-0.0953
18,CCS(=O)(=O)c1ccc(S(=O)(=O)CC)s1,-0.137
19,COc1ccc(CCNC(=O)c2ccc(-c3ccc([N+](=O)[O-])cc3)o2)cc1OC,-0.544
20,CCOc1cc(N2CCOCC2)c(OCC)cc1NC(=O)Cc1cccc2ccccc12,-0.178
21,O=C(CN1CCCCC1)Nc1ccc(S(=O)(=O)N2CCOCC2)cc1,-0.0871
22,N/C(=N\OC(=O)CCc1ccccc1)c1ccc(Br)cc1,0.12
23,Cc1cc(C)n(-c2ccc(C)c(Cl)c2)n1,-0.078
24,COc1ccc(S(=O)(=O)N(CC(=O)N2CCN(c3ccccc3)CC2)c2ccccc2)cc1,2.25
25,CCC(C)c1ccc(NC(=S)Nc2ccc(OC)cc2)cc1 (stereo not given),0.436
26,COc1ccccc1N1CCN(CC(=O)Nc2cc(F)ccc2C)CC1,0.0403
27,CCOc1ccc(OCC)c(NC(=O)c2[nH]c(C)c(C(C)=O)c2C)c1,0.862

row,SMILES,z-score
1,CCOc1ncccc1C(=O)OCc1nnc(-c2ccccc2)o1,-0.473
2,O=C(NCC1CCCO1)C(c1cccs1)N(Cc1cccs1)C(=O)Cn1nnc(-c2cccs2)n1 (stereo not given),-0.109
3,Cc1ccccc1C(=O)NNC(=O)CCC(=O)Nc1cccc(Cl)c1C,-0.34
4,CCn1c(=N)n(CC(O)COc2cccc(C)c2)c2ccccc21 (stereo not given),0.778
5,Cc1nn(C(=O)c2nn(C)cc2Cl)c(C)c1Br,0.0765
6,Cc1cc(N2CCOCC2)nc2ccc(NC(=O)CCC(=O)N3CCC(C)CC3)cc12,0.27
7,COC(=O)c1ccccc1NC(=S)N(Cc1ccc2c(c1)OCO2)Cc1cc2ccc(C)cc2[nH]c1=O,0.26
8,O=C(CN1C(=O)NC2(CCCC2)C1=O)N1CCN(C(=O)c2ccco2)CC1,-1.15
9,O=C(Cn1c(=O)n(-c2ccccc2)c(=O)c2sccc21)N1CCCC1,-0.24
10,O=C(CN1C(=O)c2ccccc2C1=O)N1CCN(c2nnc(-c3ccccc3)c3ccccc23)CC1,0.179
11,COc1ccc(C(=O)CSc2nc3ccccc3n2CC(=O)NC(C)(C)C)cc1,-0.144
12,O=C(CSc1nc(-c2ccccc2)cc(=O)[nH]1)N1CCc2ccccc21,9.86 (active)
13,Cc1cc(-c2n[nH]c(=S)n2/N=C/c2ccc(Br)s2)n[nH]1,4.55 (active)
14,CCN(CC)S(=O)(=O)c1cccc(-c2n[nH]c(=S)n2/N=C/c2ccc(C(=O)OC)cc2)c1,3.19 (active)
15,O=C(NC(=S)N1CCc2ccccc21)c1ccccc1Br,11.2 (active)
16,Cc1cccc(-n2c(-c3ccco3)nc3nc4ccccc4nc32)c1,-0.0341
17,Cn1c(CN2CCN(C(=O)c3ccccc3)CC2)nc2cc([N+](=O)[O-])ccc21,0.0497
18,O=C(Nc1cccc(C(F)(F)F)c1)c1cc(-c2cccs2)on1,-0.52
19,Cc1ccccc1C(=O)NC(=S)Nc1sc2c(c1C#N)CCC(C)C2 (stereo not given),1.82
20,Cc1ncsc1CCOC(=O)C1C2CC3CC(C2)CC1C3 (stereo not given),0.00939
21,Cc1ccc(SCCC(=O)Nc2ccc(Br)c(C)c2)cc1,-0.0218
22,CC(C)COC(=O)c1cc(=O)[nH]c2ccccc12,1.23
23,CC(=O)Nc1ccc(Oc2cnccn2)cc1,-0.0949
24,COc1ccc(/C=N/c2oc(-c3ccccc3)cc2C#N)cc1,-0.0521
25,O=C(Cc1csc(-c2ccccc2)n1)NCc1ccc(F)cc1,-0.252
26,CSc1nc(N2CCCC2)c2c(c1C#N)CC(C)(C)OC2,-0.933
27,Cc1cccc(NC(=O)COC(=O)c2ccc3c(=O)n4c(nc3c2)CCC4)c1,2.19

row,SMILES,z-score
1,O=C(/C=C/c1ccccc1)NC(NC(=S)Nc1cccc(O)c1)C(Cl)(Cl)Cl (stereo not given),2.09
2,O=C(CSCc1ccccc1)N=Nc1c(O)[nH]c2ccccc12,6.08 (active)
3,CCC(C)NC(=O)CCc1c(C)nc2nc(-c3cc(OC)cc(OC)c3)nn2c1C (stereo not given),-0.148
4,Cc1ccc(NC(=S)N/N=C/c2c(C)nn(-c3ccccc3)c2N2CCCC2)cc1,0.376
5,Cc1ccc(C(=O)NC(=S)Nc2ccccc2N2CCCC2)cc1[N+](=O)[O-],0.134
6,COc1ccc(S(=O)(=O)N2CCC(CN3C(=O)c4cccc5cccc(c45)C3=O)CC2)cc1,-0.138
7,O=C(Nc1nnc(-c2ccccc2)o1)C1CCCCC1,0.0922
8,OCCN(Cc1ccccc1)Cc1ccccc1Cl,0.0815
9,O=C(N/N=C/c1ccco1)c1cc([N+](=O)[O-])cc([N+](=O)[O-])c1,0.778
10,Cc1ccc2nc(SCC(=O)NC3CCCc4ccccc43)[nH]c2c1 (stereo not given),0.164
11,O=C(Cc1ccccc1)NC(=S)Nc1cccc(C(F)(F)F)c1,4.01 (active)
12,O=C(CSc1nc2cc(Cl)ccc2s1)NCc1ccc2c(c1)OCO2,-0.0385
13,COc1cc(C)nc(OCCNS(=O)(=O)c2cc(C)ccc2C)n1,0.217
14,CC(=O)c1cccc(NC(=S)NC(=O)c2cccc(Cl)c2)c1,8.71 (active)
15,O=C(Nc1ccccc1)c1cccc(C(F)(F)F)c1,-0.053
16,COc1cccc(CNC(=O)CN(c2cc(C)cc(C)c2)S(=O)(=O)c2c(C)noc2C)c1,2.13
17,CC1CCN(c2ccccc2NC(=O)c2ccc(F)cc2)CC1,-0.52
18,CC(C)(C)c1ccccc1OCCCCN1CCCC1,2.06
19,FC(F)Sc1ccc(NC(=S)NCC2CCCCC2)cc1,-0.233
20,Cc1ccc(C(=O)NNC(=S)NC(=O)c2ccc(Cl)cc2)cc1,7.64 (active)
21,C=CCn1c(SCC)nc2sc3c(c2c1=O)CCc1ccccc1-3,0.571
22,C=CCn1c(-c2csc(-c3ccccc3)n2)n[nH]c1=S,0.103
23,C=CCONC(=O)c1cc(OCC(F)(F)F)ccc1OCC(F)(F)F,-0.0898
24,COC(=O)CCC(=O)Nc1cccc(Cl)c1,-0.0969
